Of roughly 8,800 targets only a part is listed; those with a hit were picked by preference. About 0.5% of all pairs of compound and target were hits.

Chain of UniProt Q13409 (Q13409 whole entry, looked up): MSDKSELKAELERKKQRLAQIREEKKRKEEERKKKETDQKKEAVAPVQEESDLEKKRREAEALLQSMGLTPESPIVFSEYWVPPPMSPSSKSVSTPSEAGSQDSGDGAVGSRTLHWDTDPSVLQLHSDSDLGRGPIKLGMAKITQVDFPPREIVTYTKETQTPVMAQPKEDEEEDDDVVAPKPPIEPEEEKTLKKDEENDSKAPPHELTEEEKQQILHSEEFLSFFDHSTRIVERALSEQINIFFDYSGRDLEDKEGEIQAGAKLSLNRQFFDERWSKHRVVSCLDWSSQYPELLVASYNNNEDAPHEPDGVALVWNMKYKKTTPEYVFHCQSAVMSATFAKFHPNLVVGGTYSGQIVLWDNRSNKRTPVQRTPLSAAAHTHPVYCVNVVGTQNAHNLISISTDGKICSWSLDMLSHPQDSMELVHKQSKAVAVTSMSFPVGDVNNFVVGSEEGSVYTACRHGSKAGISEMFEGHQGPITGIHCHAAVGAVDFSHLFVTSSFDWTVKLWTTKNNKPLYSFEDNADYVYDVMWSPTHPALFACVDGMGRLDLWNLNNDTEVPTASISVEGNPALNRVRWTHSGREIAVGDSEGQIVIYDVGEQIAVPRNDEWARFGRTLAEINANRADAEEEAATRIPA
Chain of UniProt Q9UI10 (Q9UI10 whole entry, looked up): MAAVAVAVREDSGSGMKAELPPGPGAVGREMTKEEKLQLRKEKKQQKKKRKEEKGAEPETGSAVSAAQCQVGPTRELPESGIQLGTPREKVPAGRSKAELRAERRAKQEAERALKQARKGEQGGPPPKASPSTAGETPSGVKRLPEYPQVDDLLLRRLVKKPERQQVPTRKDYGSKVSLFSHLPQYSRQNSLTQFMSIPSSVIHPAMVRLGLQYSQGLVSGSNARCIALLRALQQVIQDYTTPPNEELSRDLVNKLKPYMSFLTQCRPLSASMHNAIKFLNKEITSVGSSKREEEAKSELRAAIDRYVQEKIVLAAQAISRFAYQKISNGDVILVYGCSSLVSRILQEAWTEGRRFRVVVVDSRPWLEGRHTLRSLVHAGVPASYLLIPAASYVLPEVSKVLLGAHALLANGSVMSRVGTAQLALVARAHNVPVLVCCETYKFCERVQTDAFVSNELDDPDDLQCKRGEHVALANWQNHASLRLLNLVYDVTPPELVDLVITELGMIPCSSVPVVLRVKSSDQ
Chain of UniProt Q9BPY3 (Q9BPY3 whole entry, looked up): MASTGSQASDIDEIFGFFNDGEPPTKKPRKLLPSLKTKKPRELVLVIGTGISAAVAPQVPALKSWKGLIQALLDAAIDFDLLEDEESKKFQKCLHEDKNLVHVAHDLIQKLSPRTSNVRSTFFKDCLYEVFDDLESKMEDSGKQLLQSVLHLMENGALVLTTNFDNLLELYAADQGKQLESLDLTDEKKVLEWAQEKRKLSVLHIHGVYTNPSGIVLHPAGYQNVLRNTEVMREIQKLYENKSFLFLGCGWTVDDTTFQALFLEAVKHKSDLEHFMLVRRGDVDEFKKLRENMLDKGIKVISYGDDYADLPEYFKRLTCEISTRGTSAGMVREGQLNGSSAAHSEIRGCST
Chain of UniProt P19525 (P19525 whole entry, looked up): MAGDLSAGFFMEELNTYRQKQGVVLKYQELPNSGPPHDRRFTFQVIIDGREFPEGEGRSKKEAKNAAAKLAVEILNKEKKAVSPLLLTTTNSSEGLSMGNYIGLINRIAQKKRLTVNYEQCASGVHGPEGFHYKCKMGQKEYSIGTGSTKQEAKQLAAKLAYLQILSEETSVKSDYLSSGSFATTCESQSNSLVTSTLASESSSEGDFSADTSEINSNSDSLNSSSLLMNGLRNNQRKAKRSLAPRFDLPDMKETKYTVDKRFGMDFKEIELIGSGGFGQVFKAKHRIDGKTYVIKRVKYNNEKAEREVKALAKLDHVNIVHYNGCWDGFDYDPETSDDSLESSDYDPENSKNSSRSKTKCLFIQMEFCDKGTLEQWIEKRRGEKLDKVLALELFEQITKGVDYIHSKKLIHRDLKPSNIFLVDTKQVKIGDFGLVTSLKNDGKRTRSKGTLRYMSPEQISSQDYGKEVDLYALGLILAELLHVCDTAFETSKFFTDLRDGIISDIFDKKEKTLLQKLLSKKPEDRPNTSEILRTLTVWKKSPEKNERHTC
Chain of UniProt O95571 (O95571 whole entry, looked up): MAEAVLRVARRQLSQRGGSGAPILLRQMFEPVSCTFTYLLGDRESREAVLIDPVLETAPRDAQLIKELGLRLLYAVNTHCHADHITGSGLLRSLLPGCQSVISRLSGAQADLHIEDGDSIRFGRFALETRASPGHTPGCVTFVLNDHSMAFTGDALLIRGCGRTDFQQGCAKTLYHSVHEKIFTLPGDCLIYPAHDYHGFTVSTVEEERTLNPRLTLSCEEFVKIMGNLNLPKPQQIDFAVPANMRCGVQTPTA
Chain of UniProt Q9Y613 (Q9Y613 whole entry, looked up): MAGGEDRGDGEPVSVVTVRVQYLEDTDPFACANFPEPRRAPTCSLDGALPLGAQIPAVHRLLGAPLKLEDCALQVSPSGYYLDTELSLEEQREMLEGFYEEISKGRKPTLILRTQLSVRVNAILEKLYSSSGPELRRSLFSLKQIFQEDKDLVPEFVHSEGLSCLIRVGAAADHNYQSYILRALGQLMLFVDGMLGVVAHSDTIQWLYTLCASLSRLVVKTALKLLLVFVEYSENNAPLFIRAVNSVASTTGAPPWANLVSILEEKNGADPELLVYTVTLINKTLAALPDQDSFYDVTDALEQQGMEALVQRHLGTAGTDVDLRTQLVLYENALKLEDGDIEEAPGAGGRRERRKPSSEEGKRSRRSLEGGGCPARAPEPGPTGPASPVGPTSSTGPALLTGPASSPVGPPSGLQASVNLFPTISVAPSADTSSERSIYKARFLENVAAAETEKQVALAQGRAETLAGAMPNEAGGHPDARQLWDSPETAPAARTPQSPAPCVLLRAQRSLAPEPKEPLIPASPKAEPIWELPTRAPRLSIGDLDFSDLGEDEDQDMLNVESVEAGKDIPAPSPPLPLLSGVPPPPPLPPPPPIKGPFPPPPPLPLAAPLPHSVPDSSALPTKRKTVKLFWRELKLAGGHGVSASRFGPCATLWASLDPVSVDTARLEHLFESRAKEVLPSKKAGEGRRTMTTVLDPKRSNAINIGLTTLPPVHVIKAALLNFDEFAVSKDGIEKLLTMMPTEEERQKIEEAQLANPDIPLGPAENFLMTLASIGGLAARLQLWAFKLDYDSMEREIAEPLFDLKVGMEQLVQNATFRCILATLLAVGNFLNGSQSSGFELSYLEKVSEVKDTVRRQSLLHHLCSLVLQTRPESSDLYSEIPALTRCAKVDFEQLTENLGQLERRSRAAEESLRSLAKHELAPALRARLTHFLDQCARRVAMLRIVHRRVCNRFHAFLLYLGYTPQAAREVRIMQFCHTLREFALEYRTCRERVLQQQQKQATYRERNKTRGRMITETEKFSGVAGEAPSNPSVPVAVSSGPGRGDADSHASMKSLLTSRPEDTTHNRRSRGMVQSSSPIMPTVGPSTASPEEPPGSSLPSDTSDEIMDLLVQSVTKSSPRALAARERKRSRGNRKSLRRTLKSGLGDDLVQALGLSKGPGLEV
Chain of UniProt Q9H410 (Q9H410 whole entry, looked up): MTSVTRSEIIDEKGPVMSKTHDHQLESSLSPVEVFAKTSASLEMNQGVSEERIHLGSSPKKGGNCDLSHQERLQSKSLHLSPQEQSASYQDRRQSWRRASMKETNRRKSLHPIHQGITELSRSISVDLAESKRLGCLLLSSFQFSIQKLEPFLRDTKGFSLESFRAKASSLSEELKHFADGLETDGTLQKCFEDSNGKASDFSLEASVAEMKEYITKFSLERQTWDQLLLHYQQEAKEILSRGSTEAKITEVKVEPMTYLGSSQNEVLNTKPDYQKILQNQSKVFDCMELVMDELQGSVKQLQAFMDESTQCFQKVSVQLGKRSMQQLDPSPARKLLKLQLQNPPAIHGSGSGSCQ
Chain of UniProt O75477 (O75477 whole entry, looked up): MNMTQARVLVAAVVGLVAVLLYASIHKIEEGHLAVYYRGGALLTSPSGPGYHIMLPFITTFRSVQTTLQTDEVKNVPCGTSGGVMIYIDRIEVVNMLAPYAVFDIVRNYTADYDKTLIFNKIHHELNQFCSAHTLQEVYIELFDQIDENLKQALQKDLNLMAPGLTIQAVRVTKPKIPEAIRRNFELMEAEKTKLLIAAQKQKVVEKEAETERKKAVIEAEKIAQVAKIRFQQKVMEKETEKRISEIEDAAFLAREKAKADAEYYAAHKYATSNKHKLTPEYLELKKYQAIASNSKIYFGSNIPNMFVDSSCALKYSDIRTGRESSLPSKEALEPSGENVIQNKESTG
Chain of UniProt P85037 (P85037 whole entry, looked up): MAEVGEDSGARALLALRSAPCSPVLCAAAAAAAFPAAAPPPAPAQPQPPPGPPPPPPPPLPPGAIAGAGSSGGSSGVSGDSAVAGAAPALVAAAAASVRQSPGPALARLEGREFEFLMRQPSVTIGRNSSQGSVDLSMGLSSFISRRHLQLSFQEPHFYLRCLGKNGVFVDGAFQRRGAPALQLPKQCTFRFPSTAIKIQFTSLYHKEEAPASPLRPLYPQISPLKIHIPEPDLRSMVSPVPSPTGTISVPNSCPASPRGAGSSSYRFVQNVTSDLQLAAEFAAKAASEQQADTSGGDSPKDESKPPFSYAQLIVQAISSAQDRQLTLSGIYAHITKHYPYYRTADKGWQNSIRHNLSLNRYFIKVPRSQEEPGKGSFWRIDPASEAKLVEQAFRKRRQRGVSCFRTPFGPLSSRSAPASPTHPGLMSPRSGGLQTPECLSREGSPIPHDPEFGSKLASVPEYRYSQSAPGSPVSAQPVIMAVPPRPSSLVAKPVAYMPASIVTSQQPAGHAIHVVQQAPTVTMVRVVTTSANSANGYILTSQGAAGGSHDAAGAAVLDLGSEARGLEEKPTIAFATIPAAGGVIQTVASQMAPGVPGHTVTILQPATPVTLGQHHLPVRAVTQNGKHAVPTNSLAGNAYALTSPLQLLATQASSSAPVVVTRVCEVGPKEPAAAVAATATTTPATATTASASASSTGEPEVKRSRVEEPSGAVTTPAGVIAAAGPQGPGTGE

Compound in the first assay: CC[C@@H]1C(=O)N(C)c2cnc(Nc3ccc(C(=O)N[C@H]4CC[C@H](N5CCN(CC6CC6)CC5)CC4)cc3OC)nc2N1C(C)C [volasertib]
Put plainly: log2 fold change, soluble protein after heating vs DMSO (PISA); higher = thermal stabilisation; K562 lysate, 10 uM; active = over 0.2 and 3.5 SD of the protein, either way, in both replicates (recomputed). In a few lines: (§1)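 K562 pellets were dounce-homogenised in PBS pH 7.4 containing 1 mM MgCl2, and the crude extract, at 1 mg/mL protein, was exposed to 10 μM compound for 30 min. Aliquots were heated for 3 min across 48°C-58°C, pooled, brought to 0.5% NP-40 at 4°C and spun at 21,000xg for 90 min, with the supernatant taken as soluble protein. TMTpro 16plex LC-MS/MS with equalised channel sums quantified that protein. Values are log-two fold changes in thermal stability relative to solvent controls, taken from duplicates.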
Consider GEMIN4 (UniProt P57678), for which the log2 fold change was -0.053 (inactive). Still for that read-out and setting: as for ERAL1 (UniProt O75616), the figure is -0.046 (inactive). Turning to EMC7 (UniProt Q9NPA0), the log2 fold change is 0 (inactive). On the same count and under the same terms, as for EED, A0A5F9ZI63, the figure is 0.015 (inactive); as for FAM118B (UniProt Q9BPY3), 0.001 (inactive); as for GBF1 (UniProt Q92538), -0.05 (inactive). Still for that read-out and setting: in the case of FAT2 (UniProt Q9NYQ8) it was -0.097 (inactive); in that of FLT4 (UniProt P35916), -0.042 (inactive).

Consider ERLIN1 (UniProt O75477), for which the log2 fold change was -0.029 (inactive). The same measure, in the same setting: as for EAPP (UniProt Q56P03), the figure is 0.02 (inactive); as for GIGYF2 (UniProt Q6Y7W6), -0.05 (inactive); as for FOXK1 (UniProt P85037), -0.019 (inactive). On the same count and under the same terms, in the case of EIF2B4 (UniProt Q9UI10) it was -0.032 (inactive); in that of GAPDH (UniProt P04406), -0.002 (inactive). Same read-out and setting: as for EEF1AKMT4 (UniProt P0DPD7), the figure is -0.072 (inactive); as for FYCO1 isoform 4 (UniProt Q9BQS8), -0.004 (inactive). For the target ETHE1 (UniProt O95571), the log2 fold change is -0.017 (inactive).

Regarding FBXO22 (UniProt Q8NEZ5), the log2 fold change is -0.027 (inactive). The same measure, in the same setting: as for EP300 (UniProt Q09472), the figure is -0.042 (inactive); as for GEMIN2 (UniProt O14893), 0.009 (inactive). The same measure, in the same setting: as for DYNC1I2 isoform 2 (UniProt Q13409), the figure is -0.039 (inactive); as for DYNC1I2 isoform 5 (UniProt Q13409), -0.013 (inactive). Still for that read-out and setting: as for FBXO45 (UniProt P0C2W1), the figure is -0.04 (inactive); as for EPB41, A0A2R8Y783, 0.057 (inactive); as for FYN (UniProt P06241), 0.046 (inactive).

As to GAA (UniProt P10253), the log2 fold change was 0.015 (inactive).

Consider FXR2 (UniProt P51116), for which the log2 fold change is -0.028 (inactive).

Consider FPGT (UniProt O14772), for which the log2 fold change is -0.018 (inactive). The same measure, in the same setting: as for FHOD1 (UniProt Q9Y613), the figure is -0.034 (inactive); as for EFCAB14 (UniProt O75071), 0.008 (inactive); as for DSN1 (UniProt Q9H410), 0.001 (inactive). With FAM83D (UniProt Q9H4H8), the log2 fold change was -0.047 (inactive). In the case of EWSR1 isoform 5 (UniProt Q01844), the log2 fold change is 0.045 (inactive).

As for FAM83A (UniProt Q86UY5), the log2 fold change was 0.003 (inactive). Still for that read-out and setting: as for GABPB1 isoform 3 (UniProt Q06547), the figure is -0.11 (inactive); as for DUS2 (UniProt Q9NX74), -0.071 (inactive); as for EIF2AK2 (UniProt P19525), -0.03 (inactive).

Compound in the next assay: CCn1c(C(=O)N(C2CC2)C2CC2)cc2c3c(ncn3C)c(Nc3cc(C)n(C)n3)nc21
The description is as above. An outline of the steps:
as §1
As for GEMIN4 (UniProt P57678), the log2 fold change was 0.023 (inactive). On the same count and under the same terms, in the case of ERAL1 (UniProt O75616) it was 0.059 (inactive); in that of EMC7 (UniProt Q9NPA0), -0.023 (inactive). EED, A0A5F9ZI63: the log2 fold change was -0.012 (inactive). On the same count and under the same terms, as for FAM118B (UniProt Q9BPY3), the figure is 0.022 (inactive); as for GBF1 (UniProt Q92538), 0.006 (inactive); as for FAT2 (UniProt Q9NYQ8), 0.089 (inactive). On to FLT4 (UniProt P35916), for which the log2 fold change is 0.135 (inactive). Same read-out and setting: in the case of ERLIN1 (UniProt O75477) it was 0.033 (inactive). The same measure, in the same setting: in the case of EAPP (UniProt Q56P03) it was 0.009 (inactive); in that of GIGYF2 (UniProt Q6Y7W6), -0.001 (inactive); in that of FOXK1 (UniProt P85037), 0.013 (inactive). As to EIF2B4 (UniProt Q9UI10), the log2 fold change is 0.048 (inactive). Same read-out and setting: in the case of GAPDH (UniProt P04406) it was -0.009 (inactive). Still for that read-out and setting: as for EEF1AKMT4 (UniProt P0DPD7), the figure is -0.035 (inactive).

As to FYCO1 isoform 4 (UniProt Q9BQS8), the log2 fold change is 0.031 (inactive).

As for ETHE1 (UniProt O95571), the log2 fold change was -0.007 (inactive). For FBXO22 (UniProt Q8NEZ5), the log2 fold change was 0.012 (inactive). The same measure, in the same setting: in the case of EP300 (UniProt Q09472) it was -0.009 (inactive); in that of GEMIN2 (UniProt O14893), 0.011 (inactive).

As for DYNC1I2 isoform 2 (UniProt Q13409), the log2 fold change is 0.035 (inactive). The same measure, in the same setting: in the case of DYNC1I2 isoform 5 (UniProt Q13409) it was -0.016 (inactive). Take FBXO45 (UniProt P0C2W1): the log2 fold change is 0.062 (inactive). The same measure, in the same setting: in the case of FYN (UniProt P06241) it was 0.033 (inactive); in that of GAA (UniProt P10253), -0.021 (inactive). Turning to FXR2 (UniProt P51116), the log2 fold change was 0.028 (inactive). Still for that read-out and setting: as for FPGT (UniProt O14772), the figure is 0.008 (inactive). The same measure, in the same setting: as for FHOD1 (UniProt Q9Y613), the figure is 0.048 (inactive); as for EFCAB14 (UniProt O75071), -0.042 (inactive); as for DSN1 (UniProt Q9H410), 0.001 (inactive). On the same count and under the same terms, in the case of FAM83D (UniProt Q9H4H8) it was -0.01 (inactive); in that of EWSR1 isoform 5 (UniProt Q01844), -0.006 (inactive); in that of FAM83A (UniProt Q86UY5), 0.05 (inactive). Regarding GABPB1 isoform 3 (UniProt Q06547), the log2 fold change is -0.016 (inactive).

In the case of DUS2 (UniProt Q9NX74), the log2 fold change was -0.016 (inactive). On the same count and under the same terms, as for EIF2AK2 (UniProt P19525), the figure is -0.008 (inactive).
